Among the data in PubChem BioAssay AID602230 (The Scripps Research Institute Molecular Screening Center, 2012) are inhibition values, retold here.

The whole screen tested about 1,400 compounds, of which about 450 (32%) were called active. Only a sample is shown. A number with no mark means an inactive call. No stated cut-off is given here; in the data, active means inhibition above about 16%; inactive means the rest.

One may read the inhibition as the change of the read-out against control, counted positive when it falls.

Sequence of Lon protease (Escherichia coli (strain K12)) (P0A9M0 whole entry, looked up): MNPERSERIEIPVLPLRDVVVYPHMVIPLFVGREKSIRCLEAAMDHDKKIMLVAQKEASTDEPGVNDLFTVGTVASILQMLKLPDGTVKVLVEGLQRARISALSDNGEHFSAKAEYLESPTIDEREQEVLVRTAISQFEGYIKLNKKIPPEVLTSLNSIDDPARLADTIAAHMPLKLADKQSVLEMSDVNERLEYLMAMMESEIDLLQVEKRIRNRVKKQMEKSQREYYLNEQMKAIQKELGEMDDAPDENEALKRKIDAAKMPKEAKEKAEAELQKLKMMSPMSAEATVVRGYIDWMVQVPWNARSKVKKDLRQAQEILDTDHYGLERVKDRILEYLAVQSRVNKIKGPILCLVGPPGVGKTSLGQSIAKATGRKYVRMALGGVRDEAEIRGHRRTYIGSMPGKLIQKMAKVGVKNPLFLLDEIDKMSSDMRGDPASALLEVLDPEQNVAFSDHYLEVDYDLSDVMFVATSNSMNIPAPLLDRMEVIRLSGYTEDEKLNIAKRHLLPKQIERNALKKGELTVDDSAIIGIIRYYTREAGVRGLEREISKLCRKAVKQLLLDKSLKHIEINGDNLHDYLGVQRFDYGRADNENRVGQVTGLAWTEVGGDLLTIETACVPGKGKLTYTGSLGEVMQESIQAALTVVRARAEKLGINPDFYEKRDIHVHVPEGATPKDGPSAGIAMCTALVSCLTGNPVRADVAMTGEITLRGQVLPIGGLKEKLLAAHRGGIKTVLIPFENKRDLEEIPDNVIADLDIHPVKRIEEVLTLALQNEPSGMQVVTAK

This assay addresses Lon protease (Escherichia coli (strain K12)) (UniProt P0A9M0). The assay is described as follows: E. coli Lon protease inhibitor retest, confirmation, biochemical, fluorescence polarization (AID 602230).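 Further: 0% = enzyme with probe and DMSO and 100% = no enzyme.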 The note with it: purified E. coli Lon, at 7.94 µM, stronger effect = higher value. In general terms: Fluorescence polarisation rises when a labelled molecule tumbles more slowly, as on binding a larger partner.
`N#CC1=C(N)OC2=C(C(=O)CCC2)C1C1CC=CCC1` (stereo unspecified): the inhibition was 2.64%. For the compound `Clc1ccccc1CSc1nnc(-c2ccco2)c(-c2ccco2)n1`, the inhibition is -6.52%. Regarding `O=C(COC(=O)Cn1cnc2ccccc21)Nc1cccc2c1C(=O)c1ccccc1C2=O`, the inhibition is 79.2% (active). The same measure for `COc1ccc(C2c3ccc(O)cc3Oc3ncn(CCCO)c(=N)c32)cc1OC` (stereo unspecified): -7.63%; for `Cc1ccc2c(c1)nnc1nnc(SCC(=O)O)n12`: 33.8% (active); for `COc1ccc(OC)c(NC(=O)Cc2cccs2)c1`: -9.37%. The same measure for `O=C(COC(=O)C12CC3CC(CC(O)(C3)C1)C2)NC12CC3CC(CC(C3)C1)C2`: -2.17%; for `COc1cc(C(=O)NCc2ccc3c(c2)cc(C)n3C)cc(OC)c1OC`: -12.4%. For `CCCSc1ccc([C@H]2N[C@@](Cc3ccccc3)(C(=O)OC)[C@H]3C(=O)N(C)C(=O)[C@@H]23)cc1`, the inhibition was -4.5%. The same measure for `COCCOC(=O)c1sc(=S)n(CCOC)c1N`: 27.9% (active); for `COc1ccc(CC(=O)Nc2ccc(-c3nnc(-c4ccccc4)o3)cc2)cc1`: -10.3%.

As for `COc1ccc(C2=CC(c3cccc(OC)c3)n3nnnc3N2)cc1` (stereo unspecified), the inhibition is 17% (active). Under `CC(=O)NC(=S)Nc1ccc(NC(=S)NC(=O)c2ccc([N+](=O)[O-])cc2)cc1` stands -6.29%.

Take `O=C(COC(=O)c1ccccc1C(=O)N1CCN(c2ccccc2)CC1)NCc1ccccc1`: the inhibition was 5.02%. In the case of `COc1ccc(Nc2ccc([N+](=O)[O-])cn2)cn1`, the inhibition was -45.8%. Under `COCCn1c(N)c(NCc2ccccc2)c(=O)[nH]c1=O` stands 7.51%.

Consider `COc1cccc2sc(N(CCCN(C)C)C(=O)CCS(=O)(=O)c3ccccc3)nc12`, for which the inhibition is 7.07%. The same measure for `CCOC(=O)N1CCC(NC(=O)Cc2cn(C)c3ccccc23)CC1`: -16.7%. Consider `CC1(C)OC(=O)C(=CNC(CO)C(=O)O)C(=O)O1` (stereo unspecified), for which the inhibition is -19.2%.

Take `Cc1cccn2c(=O)c3cc(C#N)c(=NC(=O)c4cccnc4)n(CC4CCCO4)c3nc12` (stereo unspecified): the inhibition is -2.72%.

Take `CN1c2ccc(C=O)c3c(C=O)ccc(c23)N(C)C1(C)C`: the inhibition is 68.6% (active). Under `O=S(=O)([N-]c1nc2ccccc2nc1-[n+]1ccc(Cc2ccccc2)cc1)c1ccc(Br)s1` stands -2.35%. For the compound `CCOCCN(C=O)c1cccc(OC)c1`, the inhibition is -7.16%. Regarding `Cc1ccn2cc(-c3nonc3C)cc2c1`, the inhibition is 5.46%.

Regarding `Nc1ccc2nc3c(=O)[nH]c(=S)[nH]c3nc2c1`, the inhibition was 198% (active).

With `Cc1cc2nc3c(=O)n(Cc4ccccc4)c(=O)[nH]c3nc2cc1N`, the inhibition was 153% (active).

For the compound `COc1ncnc2c1N=C1CC(C)(C)CC(N)=C1S2`, the inhibition is 111% (active).

For `CC1=NN(C(=O)CCc2ccccc2O)C(O)(C(F)(F)F)C1` (stereo unspecified), the inhibition was 9.05%. For `COc1ccc(C(=O)NC(C)CCc2ccccc2)c(OC)c1` (stereo unspecified), the inhibition was -4.57%. The same measure for `COc1ccc(N2CCN(C3CCCCC3NS(=O)(=O)c3ccccc3)CC2)cc1` (stereo unspecified): -0.98%; for `COc1ccccc1-c1cc2nc(NCc3cccc(Cl)c3)ccn2n1`: 2.95%; for `NS(=O)(=O)c1ccc(NC(=O)COC(=O)c2c3c(nc4ccccc24)/C(=C\c2ccc4c(c2)OCO4)CCC3)cc1`: 4.57%. Take `CCN(CC)CCCNC(=O)c1cn(C)c2ccc(S(=O)(=O)N(C)C3CCCCC3)cc2c1=O`: the inhibition is -0.99%. The same measure for `COc1cc([C@H](Cc2ccccc2)NC(C)=O)oc(=O)c1`: 28.5% (active); for `Nc1ccccc1/C=N\N=C/c1ccccc1N`: 8.46%. The same measure for `O=C1c2ccccc2C(=O)c2c1cccc2N1CCN(CCO)CC1`: 27.1% (active); for `Cc1cccc(C)c1N1CCN(S(=O)(=O)N2CCOCC2)CC1`: -4.84%.

As for `O=C(C1=C(O)C(=O)N(c2ncccn2)C1c1cccs1)c1ccco1` (stereo unspecified), the inhibition is 7.23%. The same measure for `Cc1cc(Br)cn2c(Cc3ccsc3)c(-c3ccc(C#N)cc3)nc12`: 45.3% (active); for `O=C(COC(=O)CCc1c[nH]c(=O)[nH]1)Nc1ccccc1Cl`: 51.4% (active). For the compound `Cc1ccc(NC(=O)Cc2nnc(SCC(=O)Nc3nncs3)n2C)cc1`, the inhibition is -64.9%. The same measure for `O=C1C=C(NCCNc2c(F)c(F)c(CO)c(F)c2F)CCC1`: -15.4%; for `COc1ccc(S(=O)(=O)N2CCOCC2)cc1NC(=O)Cc1c(F)cccc1Cl`: -1.93%; for `Oc1ccc(N=Cc2sc3ccccc3c2Cl)cc1`: -21.5%. The same measure for `Oc1ccc2ccccc2c1N=Nc1nccs1`: 3.97%. The same measure for `COc1ccc(-c2onc3ccc(C(C)=O)cc23)cc1`: 182% (active); for `O=C1c2cccc3c([N+](=O)[O-])ccc(c23)C(=O)N1CC1CCCO1` (stereo unspecified): 34.9% (active); for `CCCN(CCC)C(=O)C1c2ccccc2Oc2ccccc21`: -11.4%. `CCc1ccc(NC(=O)C(=O)N/N=C(\C)CC(=O)NCCOC)cc1`: the inhibition was -6.81%. In the case of `COc1ccc(C(=O)NCc2nnc(SCCOc3ccccc3)n2C)cc1`, the inhibition was -3.94%.

For the compound `COc1ccc(-c2nc(CS(=O)CC(=O)NCc3ccccn3)c(C)o2)cc1` (stereo unspecified), the inhibition was 64.8% (active). With `COc1ccc(Nc2nc(-c3cccnc3)nc3ccccc23)cn1`, the inhibition is 39.8% (active). On to `CC(C(=O)NC1CCCC1)N1CCN(S(=O)(=O)c2ccccc2Cl)CC1` (stereo unspecified), for which the inhibition is -0.03%. As to `NC(=O)c1ccc(NC(=O)COC(=O)c2c3c(nc4ccccc24)/C(=C\c2ccc4c(c2)OCO4)CCC3)cc1`, the inhibition is -8.01%.

With `COCCNC(=O)Nc1ccc2nc(-c3ccco3)c(-c3ccco3)nc2c1`, the inhibition was 23.4% (active). Under `O=C(CN1CCCSc2ccccc21)N1CCN(S(=O)(=O)c2cccc(F)c2)CC1` stands 40.1% (active); under `CCCC(O)(CCC)C(=O)NN(C(=O)CCl)c1cccc(C)c1`, -3.35%.

In the case of `c1ccc(C(=NNc2nc3ccccc3s2)c2ccccn2)cc1`, the inhibition is 134% (active).

Consider `Cc1ccccc1Nc1nc(N)nc(CN2CCN(c3ccccn3)CC2)n1`, for which the inhibition is 3.69%. Take `Cc1cccc(N2CCC(NCc3c(C(=O)N4CCCCC4)nc4c(C)cccn34)CC2)c1`: the inhibition is -4.25%. In the case of `CNS(=O)(=O)c1ccc2c(c1)[nH]c(=S)n2C`, the inhibition is 4.74%. Under `COc1ccc2[nH]c(C)c(CCN(Cc3cccs3)C(=S)Nc3ccccc3OC)c2c1` stands 3.35%; under `Cc1ccc(S(=O)(=O)CCC(=O)OCc2ccccc2)cc1`, -7.16%; under `Cc1ccc2nc3c(cc(C(=O)NCCc4ccccc4)c(=N)n3CC3CCCO3)c(=O)n2c1` (stereo unspecified), 3.71%.

On to `COC(=O)C[n+]1cccc2ccccc21`, for which the inhibition is 116% (active). The same measure for `Cc1coc2c(O)cc3c(c12)OC1(N2CCCCC2)C(=O)NCCCC31` (stereo unspecified): 6.1%. With `CCCCOCCCNC(=O)C[C@@H]1C[C@@]2(C(=O)OC)CCCCC=C2N(CCC2=CCCCC2)C1=O`, the inhibition was 9.11%. With `O=C1C2C3C=CC(C4CC34)C2C(=O)N1/N=C/c1ccc(-c2ccccc2[N+](=O)[O-])o1` (stereo unspecified), the inhibition was 1.11%.

`CN(C)Cc1c(C(=O)N/N=C/c2ccccc2OCc2ccc(F)cc2)nnn1-c1nonc1N`: the inhibition was 4.47%. Under `CCCn1c(SCC(=O)Nc2c(C)cccc2C)nnc1C(C)C` stands -13.9%. As to `CC/C(C)=N/Nc1nc2sc3c(c2c(=O)[nH]1)CC(C)(C)OC3`, the inhibition is 15.3%.
